Reference: PubChem BioAssay (NCATS)
Records with an inconclusive call do not appear. Entries that show only a call come without a potency. Unmarked numbers belong to inactive results. Activity calls are given as the source filed them. Calls follow the shape of the dose curve; as a rule, active = well fitted inhibition curve with a large enough effect; inconclusive = small, poorly fitted or top-dose-only effect; inactive = no such curve, though single readings can be large or run the other way.

assay: qHTS for Inhibitors of the Aldehyde Dehydrogenase Family (ALDH1A2, ALDH1A3, ALDH2, ALDH3A1) (AID 2061307); settings: ALDH inhibition qHTS; series mostly up to 50.3 µM; also: nearly all actives have a fitted effect of over 50% in size; as to potency: test system not described further here
Potency is read from the fitted curve at half-maximal effect.

Q: For CC(=O)c1ccc(N2CCN(C(=O)CCS(=O)(=O)c3ccc4c(c3)oc(=O)n4C)CC2)cc1, which Potency is on record?
A: The Potency was “inactive”.

Q: For COc1cccc(S(=O)(=O)N2CCC3(CC2)CC(CC(=O)NC2CC2)CCO3)c1 (stereo not given), which Potency is on record?
A: Its Potency is “inactive”.

Q: Which Potency does the source give for CCC(=O)Nc1ccc(S(=O)(=O)NCc2ccc3c(c2)CCN3C(=O)c2ccc(C)cc2)cc1 here?
A: The Potency was “inactive”.

Q: With O=C(O)c1ccc2c(c1)C(=O)N(CCc1ccc(O)cc1)C2=O as the compound, how does the Potency read?
A: Its Potency is “inactive”.

Q: Which Potency does the source give for O=C(C1CCN(Cc2ccccc2-c2ccccc2F)CC1)N1CCN(Cc2ccccc2)CC1 here?
A: The Potency was “inactive”.

Q: For CN1CCN(c2ccc(NC(=O)CN(C)Cc3c(O)ccc4ccccc34)cc2)CC1, which Potency is on record?
A: The Potency was 7.12 µM (active).

Q: With Cn1sc(=O)n(Cc2ccccc2)c1=O as the compound, how does the Potency read?
A: The Potency was 10.1 µM (active).

Q: For Cc1nc(C(C)Nc2ncnc3ccc(-c4ccc5c(c4)OCO5)cc23)cs1 (stereo not given), which Potency is on record?
A: The Potency was “inactive”.

Q: With CC(C)(C)c1ccc(S(=O)(=O)c2cnc(SCC(=O)Nc3ccc(F)c(Cl)c3)[nH]c2=O)cc1 as the compound, how does the Potency read?
A: The Potency was 12.7 µM (active).

Q: For NC(=O)C1CCN(c2nc(-c3ccc4ccccc4c3)cs2)CC1, which Potency is on record?
A: Its Potency is 5.65 µM (active).

Q: For Cc1cc(C)nc(NC(=S)N2CCN(c3ccc4cn(C)nc4c3)CC2)c1, which Potency is on record?
A: The Potency was “inactive”.

Q: Which Potency does the source give for COc1cc(NS(=O)(=O)c2cccc([N+](=O)[O-])c2)c2ncccc2c1 here?
A: The Potency was 11.3 µM (active).

Q: With Cc1ccc(CCN2C(=O)c3ccc(C(=O)O)cc3C2=O)cc1 as the compound, how does the Potency read?
A: Its Potency is “inactive”.

Q: For CN(C)c1ccc(-c2cc[nH]c(=O)c2N)cc1, which Potency is on record?
A: The Potency was 12.7 µM (active).

Q: Which Potency does the source give for CC(C)CCN(C)Cc1ccc(-c2ccccc2)cc1 here?
A: Its Potency is 25.1 µM (active).

Q: Which Potency does the source give for O=S1(=O)N=C(Oc2cccc3ccccc23)c2ccccc21 here?
A: Its Potency is 2.83 µM (active).

Q: With COc1ccc(-c2nc(CCNC(=O)c3c(F)cccc3Cl)cs2)cc1 as the compound, how does the Potency read?
A: The Potency was “inactive”.

Q: Which Potency does the source give for O=C(Cc1ccc(F)cc1)Nc1cccc(-c2nc3cccnc3s2)c1 here?
A: The Potency was “inactive”.

Q: For Cc1oc(-c2ccccc2F)nc1CS(=O)(=O)CC(=O)N1CCN(c2cccc(C(F)(F)F)c2)CC1, which Potency is on record?
A: The Potency was “inactive”.

Q: For CN(C)c1cccc(-c2cnc(N3CCC(c4ncc[nH]4)CC3)s2)c1, which Potency is on record?
A: Its Potency is 10.1 µM (active).

Q: Which Potency does the source give for COc1cccc(CNC(=O)c2ccc3c(c2)sc2nc(-c4ccccc4)cn23)c1OC here?
A: The Potency was “inactive”.

Q: Which Potency does the source give for COc1ccc(C2=NN(CC(=O)NCCc3ccc(OC)c(OC)c3)C(=O)CC2)cc1 here?
A: Its Potency is “inactive”.

Q: For COc1ccc(C2=Nn3c(nnc3-c3ccccc3OC)SC2)cc1OC1CCCC1, which Potency is on record?
A: Its Potency is 15.8 µM (active).

Q: With CC(=O)c1c(C)n(-c2ccc(C)cc2)c2ccc(OC(=O)COc3ccccc3)cc12 as the compound, how does the Potency read?
A: The Potency was “inactive”.

Q: For O=C1Nc2cc(Cl)ccc2/C1=C\c1cc(Cl)c(O)c(Cl)c1, which Potency is on record?
A: Its Potency is 3.57 µM (active).

Q: For Cc1ccc(S(=O)(=O)Nc2cnccc2C(=O)Nc2nc(C(=O)O)cs2)cc1, which Potency is on record?
A: Its Potency is “inactive”.

Q: Which Potency does the source give for COc1ccc(C2Nc3ccccc3C(=O)N2Cc2ccco2)cc1COc1ccc(N)cc1 (stereo not given) here?
A: The Potency was 1.79 µM (active).

Q: Which Potency does the source give for O=C1Cc2cc(S(=O)(=O)N3CCNCC3)ccc2N1 here?
A: Its Potency is “inactive”.

Q: Which Potency does the source give for COc1ccc(C(=O)N(Cc2ccco2)Cc2ccco2)c(O)c1 here?
A: Its Potency is 0.891 µM (active).

Q: With O=C(O)CN1C(=O)/C(=C/c2ccc(-c3cccc(Cl)c3)o2)SC1=S as the compound, how does the Potency read?
A: The Potency was 11.3 µM (active).

Q: For O=C1Cc2cc(S(=O)(=O)N3CCN(c4ccc(F)cc4)CC3)ccc2N1, which Potency is on record?
A: Its Potency is “inactive”.

Q: With CC(=O)N1CCN(c2ccc(NCc3ccc4c(c3)OCO4)cc2)CC1 as the compound, how does the Potency read?
A: The Potency was 8.96 µM (active).

Q: Which Potency does the source give for Cc1ccc(-c2cccc(C=O)c2)c(C)c1 here?
A: Its Potency is “inactive”.

Q: Which Potency does the source give for CCOC(=O)C1CCN(C(=O)C(C)(C)NC(=O)Nc2ccc(N(C)C)cc2)CC1 here?
A: Its Potency is “inactive”.

Q: For CCOC(=O)c1[nH]c2c(c1C)C(=S)CC(c1ccco1)C2 (stereo not given), which Potency is on record?
A: Its Potency is 8.96 µM (active).

Q: With Cc1ccc(-c2cc(C(=O)NCc3cccc(F)c3)nn3cnnc23)cc1 as the compound, how does the Potency read?
A: The Potency was 8.91 µM (active).

Q: Which Potency does the source give for CSCCC(NS(=O)(=O)c1ccc2c(c1)oc(=O)n2C)C(=O)N1CCN(c2ccc(C(C)=O)cc2)CC1 (stereo not given) here?
A: Its Potency is “inactive”.

Q: With CC(=O)Nc1sc2c(c1-c1csc3ccccc13)CCNC2 as the compound, how does the Potency read?
A: The Potency was “inactive”.

Q: For Cc1sc(NC(=O)Cc2ccc3c(c2)OCO3)nc1-c1ccc2c(c1)CCN2, which Potency is on record?
A: The Potency was 20.1 µM (active).

Q: Which Potency does the source give for O=C1Nc2ccc(Cl)cc2/C1=C\c1cc(Cl)c(O)c(Cl)c1 here?
A: The Potency was 10.1 µM (active).
